Measurements: PubChem BioAssay AID1347426 (Functional Genomics Laboratory (NCATS/FGL), 2020)
About 1,400 (4.5%) of roughly 31,000 sequences were called active.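 How the source made its calls: active means median seed-adjusted z-score above 1 or below -1; inactive means the rest.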 The full list was thinned out, with actives kept by preference.

Assay: Novel Modifiers of Survival Motor Neuron (SMN) Protein: Gene Identification via Genome-wide siRNA Screen;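 further: luminescence tracks full-length SMN protein made from the SMN2 reporter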
Details: HEK293T SMN2-luciferase reporter, siRNA knockdown, 72 h; actives lie on both sides
Procedure, shortened: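 HEK293T cells stably carrying an SMN2 promoter/splicing cassette–luciferase reporter were reverse-transfected with 1 pmol siRNA per well (druggable-genome library, 3 siRNAs per gene) and grown 72 h at 37 °C. Luminescence, normalized to negative-control siRNA and log10-transformed, was scored as MAD.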

Sequence	median seed-adjusted z-score
CCAAAAUUGAAGUAAUAGATT against GTF2E2	-1.32 (active)
CCAUCUACCAGCUAAUCAATT against PIK3C2G	0.0251 (inactive)
GAUAUAUCCGAAACCAGUATT against PDGFD	0.366 (inactive)
ACAGAAUAAUGUACAAGAATT against POLR2K	-3.72 (active)
CACCCACCUCAGAUUGAUATT against MBTPS2	-0.324 (inactive)
GGAGACAAGCACAAGCUGATT against S100B	0.862 (inactive)
AUGUUUCAAUAGAUCCAGATT against LIMD2	0.418 (inactive)
CGAUCGUCUUCUGAUCAAATT against DPYSL2	-0.569 (inactive)
GCCUAUAGAGGAUCAGUUATT against PCMTD1	0.0312 (inactive)
CCGAUUCGGUCACCAAGUATT against MYO1F	0.103 (inactive)
GGAUGCACUUUGUCCGAAATT against SPATA5	-1.04 (active)
GGAUUUUACAGGAUAUCUUTT against SPPL2A	-0.358 (inactive)
GCAGUUCACCCAUCCAGUATT against THY1	-1.1 (active)
CCAAGACGAUGAGAGUAUATT against UGCGL2	-0.456 (inactive)
GCUUCGUGAGCUUUGAUAATT against BRUNOL5	0.333 (inactive)
GGAGGAUAGCAGCAGAAGATT against ATP5I	-0.871 (inactive)
GUCUUCAUGUAUGUCUUUUTT against GJB1	0.152 (inactive)
CUGCCGCAAUGACAACAAATT against TRIM42	-0.153 (inactive)
GACUCCCUGCUUUCAAUAATT against SALL2	0.504 (inactive)
ACAUUGUGGUAGCCUUGUATT against LYN	-0.178 (inactive)
CACUAUCUAUUCCACCUUUTT against HTR1A	0 (inactive)
GCCGGUGCUUUAUCUCAUUTT against GPR87	0.237 (inactive)

Sequence	median seed-adjusted z-score
GCACUCAUGUCAUACUGAATT against LIPA	0.535 (inactive)
AGAACAACCGGAUUCGAGATT against LRRC52	0.118 (inactive)
GAACCGCUACAAGAACAUUTT against PTPN6	-0.515 (inactive)
CCCUCCAAAUAGCAAAUGUTT against PCOLCE2	-1.15 (active)
GCCUUGCGCUAAAUCUCGATT against NSD1	-0.372 (inactive)
AAGGCUACUUAACAAAGGATT against S100A10	0.366 (inactive)
UAAUCAAUCUGGAAUGUUUTT against BMP8B	0 (inactive)
GCAUGUUGUUGAUCAUGGATT against MAFB	0.674 (inactive)
GAACUGUGAAUUAGAUGUATT against F9	0.332 (inactive)
GAAAUUGACAUGUUGGAUATT against ANXA4	-0.0932 (inactive)
UGACUGCGGAUAUAACUGATT against LMAN2	-0.0921 (inactive)
GGUUAAAGGUUAUGGUCCATT against PROSC	0.173 (inactive)
GUGACUCCGUGUAUACUUATT against GCA	-0.162 (inactive)
CAGAUGACUUCAGAACCAATT against KRT33B	0.04 (inactive)
GCAAGCUGCUGAUCGAGUUTT against KAT5	0.32 (inactive)
GAGUCUGUUUUACGACAAATT against TMPRSS11D	-0.0643 (inactive)
GCUCCUCGUUUGUAGAAGATT against SLIT3	-0.453 (inactive)
GCCUGUGACUCAUACUGGATT against ELF5	-0.45 (inactive)
GCAAGAGAAUUAAACUGCATT against RAB8A	-0.0436 (inactive)
GACAAGACGUGGUCAAGAATT against BCL2L13	0.311 (inactive)
CAUGUGCUAUCGAAAGUAUTT against TCEB1	1.08 (active)
GAACCUCAAGAAUCGAACATT against REV1	-0.294 (inactive)

Sequence	median seed-adjusted z-score
CCAGAGAAAUGAGAUUGGATT against ZNF195	0.0753 (inactive)
CCAUGUCUUUCUAUCGCAATT against PLD2	-0.743 (inactive)
GCUGCAACCUUGACUACUATT against RRM1	-5.51 (active)
GCAUCAAUGUACCUCCACATT against ETV4	-0.186 (inactive)
GGGAAUUACCAGUUACGGATT against TMPRSS12	0.0961 (inactive)
CAUCAUUACGAUUAGCCUATT against ARFGAP3	0.00412 (inactive)
CACUUGAUGUUAUUCGUGUTT against MOAP1	0.0405 (inactive)
GCACUUUACUAGGUCUAGATT against NANOS1	0.369 (inactive)
UCACUGUGCUACAUCAUCATT against MYL7	-1.21 (active)
GAAGGAAGAUGGUAAGGGATT against IL6ST	-0.518 (inactive)
CUACCGAGAUUUUAGAUGATT against POLE	-1.55 (active)
CCAACUCAUUGAUAGGGAUTT against PRPH2	0.0931 (inactive)
CGAUGAACAUGUUAGACAUTT against AZIN1	-1.14 (active)
GGAAAAAUCUAAGAAGCAATT against ZC3H11A	-0.137 (inactive)
GAGCUAUAGUAAUUGCUCUTT against MIF4GD	0.373 (inactive)
GGGUGUAAUUCAUAAGGGUTT against PSMD1	-1.61 (active)
GGGAUGUUCUUAGAAGUUUTT against BIK	0.0492 (inactive)
GGAUGAUAAUGCUAAUCCATT against PPP1R3A	-0.241 (inactive)
CCAAGUUUAUAUCAUAUUATT against GNG4	-0.188 (inactive)
CAAAGGCGAUAACAUCUAUTT against UBE2E1	0.888 (inactive)
CCAAUACAGUGGACAGUUATT against EMR1	0.255 (inactive)
AGUGAACUCCGGUCCUGCATT against RAB11FIP3	0.0361 (inactive)

Sequence	median seed-adjusted z-score
CCAUCUCCCUUGUGCUGCATT against NINJ1	-0.061 (inactive)
GGAAAGAACUACCUCCUGATT against TREH	0.396 (inactive)
GGUCACCACCAAAUACGUUTT against B4GALNT2	-0.174 (inactive)
GUUCUUGUCUAAGACAUGATT against ZNF799	-1.02 (active)
AGAAAGUACUGCACAGAGATT against PCDH8	-1.03 (active)
GGUCGAAAAGCAAACUCAATT against PTPRN2	-0.104 (inactive)
GGAUUCCCUUCAAGAUAUATT against NUCB2	0.45 (inactive)
GGUGGUCCAUGAAAAAGCATT against SOD1	-0.8 (inactive)
UGCCUUAUCUGGAAGCAAATT against ERMAP	-0.276 (inactive)
ACCUCGGACUGGUACAUGATT against SLC38A3	-0.177 (inactive)
AGAGAUACUUCUUAAAUCATT against YAP1	-0.247 (inactive)
GCUCAUAAAUGAGAAGCUATT against PCDHB16	-0.523 (inactive)
CAGUGUGGCUGACAACUUATT against SERTAD1	0.376 (inactive)
AGGCAUUCCUCGGAAGUCATT against SMAD7	-0.25 (inactive)
CAACAGGUAUAACUACAUATT against CNDP2	0.43 (inactive)
CGAGUGCACUGCUGCCUAUTT against 5-Sep	-0.0749 (inactive)
GAAUAGAGAUCAAAUUCCATT against CD163	0.021 (inactive)
CAGACAAAUUUUAACCACATT against SLC17A8	-0.332 (inactive)
UCUGGCUUAUUAUAACUAUTT against ACOT2	0.578 (inactive)
CCUGAACAUUGGACCCUGUTT against CPSF1	3.29 (active)
GGCCCUAUGUAUAUGCUUUTT against AK3	-0.0313 (inactive)
GCAAAGACCAUAAGAUUUATT against MYST1	0 (inactive)

Sequence	median seed-adjusted z-score
GGGUAUUCUGGGCAUGAAATT against NANS	-1.54 (active)
CUUCAUAUUUGACACCUAUTT against SLC25A26	0.0213 (inactive)
GGUCUUUACUGGAUUCAGATT against SERINC3	0.29 (inactive)
AGAAGGACGUGUCCAAGGATT against FOXC2	-0.792 (inactive)
CUACCAUGGUGUACCAACATT against QRICH1	-1.04 (active)
GGAGAAUGGUUCGACUGUUTT against CKAP5	-1.87 (active)
CCAGCCGUGUUGUAGCUAATT against S100B	0.862 (inactive)
AGGCAUAUCUUGAAGAACATT against CIP29	-1.18 (active)
CGACCAAGAUUAUGGAAUUTT against ADAMTS17	0.257 (inactive)
GACCUUGAAUGUUCAACAUTT against ZNF470	-1.26 (active)
CCUGAACACACCUUACAUATT against RNASE8	0.00771 (inactive)
CGAUUAGAAAUCAACAUGATT against MLKL	0 (inactive)
CAUGCACGGAGAGCCCAAATT against RPUSD3	0.303 (inactive)
GCUUUCUACAAGUAUAAGATT against ERO1LB	0.565 (inactive)
GGUUGCCCAUCUUACUCUATT against ZNF470	-1.26 (active)
GAUAGGAUGUGACAAUGAATT against ING2	0.126 (inactive)
GAAGUUCGGUCGAACCACATT against CST5	0.466 (inactive)
AGAUCACUGUAUCACCUCUTT against VDR	-0.031 (inactive)
GCUCAUCCACUAUAACCAUTT against CA10	0.255 (inactive)
GGAUCAACCGCUGCUUGAATT against HELT	-0.192 (inactive)
